# Reference: PubChem BioAssay AID1626 (SRMLSC, 2009)
# About 2,000 (0.91%) of roughly 220,000 compounds were called active. Inconclusive results (about 2%) are left out. Rule as the data show it: inconclusive = inhibition above about 80% without an active follow-up result; inactive = below that; test concentration not stated here. Not all results are given here. Entries with a potency or affinity are not part of this list.
# Assay: M. tuberculosis H37Rv growth inhibitors, H37Rv strain (AID 1626);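 also: bacteria incubated seven days before Alamar blue readout; 0% = bacteria only wells and 100% = bacteria with antibiotic wells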
# Settings: stronger effect = higher value, concentration not given here
row,SMILES,inhibition
1,c1nc(NCC2(N3CCOCC3)CCCCC2)c2ccsc2n1,-2.31% (inactive)
2,O=S(=O)(c1ccccc1F)N1CCN(C(=S)NCc2ccccc2)CC1,-2.02% (inactive)
3,O=C(Nc1cccc(F)c1)C1CCN(C(=O)c2ccc(Cl)cc2)CC1,-0.97% (inactive)
4,CCN(CC(=O)Nc1ccc(C(=O)OC)cc1)Cc1ccccc1,7.78% (inactive)
5,COc1ccc(N2CC(C(=O)Nc3nnc(SCC(=O)c4ccccc4)s3)CC2=O)cc1 (stereo not given),11.9% (inactive)
6,CCN(CC)CCC(c1ccc(N(C)C)cc1)c1c(OC)cc(OC)c2ccc(=O)oc12 (stereo not given),-0.96% (inactive)
7,CCN(CC)CCC(c1cc(OC)c(OC)c(OC)c1)c1c(OC)cc(OC)c2ccc(=O)oc12 (stereo not given),-19% (inactive)
8,CCN(CC)CCC(c1cc(OC)c(OC)c(OC)c1)c1c(OC)cc(OC)c2c(C)cc(=O)oc12 (stereo not given),-8.36% (inactive)
9,CCN(CC)CCC(c1cc(OC)c(OC)c(OC)c1)c1c(OC)cc(OC)c2c(-c3ccccc3)cc(=O)oc12 (stereo not given),12.6% (inactive)
10,Cc1ccc(CNc2ncccc2-c2nc3cc(Cl)ccc3o2)cc1,-4.72% (inactive)
11,COc1ccc(NC(=O)c2cccnc2Nc2ccc(OC)cc2)cc1,10.9% (inactive)
12,CN(C)CCCCCCCCCCC(=O)/C=N/O,7.54% (inactive)
13,CCn1ncc(CN2CCN(Cc3ccc(OC)c(C)c3C)C(CCO)C2)c1C (stereo not given),3.6% (inactive)
14,N[C@@H](Cc1c[nH]c2ccccc12)c1nnc(SCc2ccccc2)o1,-10.5% (inactive)
15,CCOC(=O)COc1ccc2c3c(c(=O)oc2c1C)CCC3,76.7% (inactive)
16,Cc1cc2oc(=O)c3c(c2cc1OCc1nn[nH]n1)CCCC3,-6.49% (inactive)
17,COCCCn1c(SCC(=O)OC2CCCCC2)nnc1-c1ccco1,-15.4% (inactive)
18,Cc1ccccc1SCc1noc(C(=O)NCC2CCCO2)c1C(=O)O (stereo not given),-6.27% (inactive)
19,COc1ccc(-n2c(O)c(C(C)=NCCCn3ccnc3)c(=O)[nH]c2=O)cc1,-3.9% (inactive)
20,O=C(Nc1ccc(NC(=S)NC(=O)c2cccs2)cc1)c1ccco1,-2.57% (inactive)
21,O=C(OCC(=O)N(C1CCCCC1)C1CCCCC1)c1ccco1,-7.12% (inactive)
22,CCc1[nH]nc2c1C1(CCOC1C)C(C#N)=C(N)O2 (stereo not given),-2.61% (inactive)
23,Cn1c(=O)[nH]c(=O)c2c1nc([N+](=O)[O-])n2Cc1ccccc1,72.1% (inactive)
24,CCCn1c(Sc2nc3c(c(=O)[nH]c(=O)n3C)n2CCC)nc2c1c(=O)[nH]c(=O)n2C,3.31% (inactive)
25,CC(C(=O)c1ccccc1)N1C(=O)c2ccccc2C1=O (stereo not given),-3.22% (inactive)
